The text below walks through data of PubChem BioAssay (NCI).

The structures appear in SMILES notation. The panel holds about 79,000 compounds, 15% with a hit somewhere; the sample as a whole holds those more often. Values without a mark were called inactive. Active and inactive are the calls of the source. No stated cut-off is given here; in the data, active means growth inhibition above about 70%; inactive means the rest.

A short description of assay [1]: NCI Yeast Anticancer Drug Screen. Data for the rad50 strain (AID 155).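 Further: 0% = growth of vehicle-only cultures of the same strain.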 Particulars: S. cerevisiae rad50 strain growth inhibition; at 50.0 µM; hits give high values. An outline of the steps: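 Readout: growth inhibition relative to vehicle-treated cultures. Compound exposure was carried out in a genetically defined yeast strain deficient in DNA damage repair.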
Assay [2] is described as follows: NCI Yeast Anticancer Drug Screen. Data for the mec2-1 strain (AID 157). Conditions: S. cerevisiae mec2-1 strain, at 50.0 µM, hits give high values. An outline of the steps: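 Compounds were applied to mec2-1 yeast cells. Their growth was then compared with that of vehicle-treated cultures to give growth inhibition.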
The nature of assay [3]: NCI Yeast Anticancer Drug Screen. Data for the sgs1 mgt1 strain (AID 161).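 Further: 0% = growth of cultures given vehicle only.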 Particulars: S. cerevisiae sgs1 mgt1 strain, at 50.0 µM, hits give high values. An outline of the steps:
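This yeast growth screen uses a strain with defined DNA-repair lesions; compound-treated growth is compared with vehicle-treated growth.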

The nature of assay [4]: NCI Yeast Anticancer Drug Screen. Data for the cln2 rad14 strain (AID 165).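 Further: 0% = growth equal to vehicle treated cultures.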 Conditions: S. cerevisiae cln2 rad14 strain, at 50.0 µM, hits give high values. An outline of the steps: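 Strain: cln2 rad14 yeast, altered in cell cycle control and DNA damage repair. Read-out: growth inhibition vs vehicle.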
The nature of assay [5]: NCI Yeast Anticancer Drug Screen. Data for the bub3 strain (AID 167). Conditions: S. cerevisiae bub3 mutant strain, at 50.0 µM, hits give high values. An outline of the steps: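 Readout: yeast growth inhibition, expressed relative to vehicle-only wells. The test organism is a mutant strain from a panel with lesions in DNA repair or checkpoint genes.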
The nature of assay [6]: NCI Yeast Anticancer Drug Screen. Data for the mlh1 rad18 strain (AID 175). Conditions: S. cerevisiae mlh1 rad18 strain growth inhibition; at 50.0 µM; hits give high values. An outline of the steps: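 A repair-deficient yeast strain is exposed to test compound, and growth is scored relative to vehicle-treated controls.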

As to `CCCCCCCCCCCC(=O)OC(C)CO` (stereo unspecified), the growth inhibition in assay [1] was -3.9%; in assay [2], -10.9%; in assay [3], -3.7%; in assay [4], -32.9%; in assay [5], -1.45%; in assay [6], 17.1%.
On to `CCN(CC)CCOC(=O)c1ccc(N=Nc2ccc(O)cc2O)cc1`, for which the growth inhibition in assay [1] was -12.8%; in assay [2], -2.7%; in assay [3] it was -1.3%; in assay [4], -21.7%; in assay [5], -24.5%; in assay [6], -17.1%.
As for `Cc1cc(C)cc(NC(=O)CCC(=O)C2CCC/C2=N\NC(=O)C(=O)NN)c1` (stereo unspecified), the growth inhibition in assay [1] is 3.95%; in assay [2] it was -2.7%; in assay [3], -20.6%; in assay [4], 2.1%; in assay [5], 5.2%; in assay [6] it was -6.8%.
As to `ClC1C2C=CC(C2)C12OCCO2` (stereo unspecified), the growth inhibition in assay [1] was 2.35%; in assay [2], 11.7%; in assay [3], -1.6%; in assay [4], 6.85%; in assay [5], -10.7%; in assay [6], -18.4%.
As for `O=C(O)c1ccccc1NC(=O)C1CCCCC1`, the growth inhibition in assay [1] was 10.1%; in assay [2] it was 6.8%; in assay [3] it was 16.3%; in assay [4], 0.85%; in assay [5] it was -6.55%; in assay [6], 14.5%.
Turning to `COc1cccc2c1C(=O)c1c(O)c3c(c(O)c1C2=O)CC(O)(C(O)CO)CC3OC1CC(N2CCSCC2)C(O)C(C)O1` (stereo unspecified), the growth inhibition was 87.7% (active) in assay [1]; 87.5% (active) in assay [2]; 88% (active) in assay [3]; 84% (active) in assay [4]; 85.8% (active) in assay [5]; 90.3% (active) in assay [6].
In the case of `Nc1nc(Nc2ccccc2)c2ncn(C3OC(CO)C(O)C3O)c2n1` (stereo unspecified), the growth inhibition is 12.7% in assay [1]; 1.25% in assay [2]; 0.25% in assay [3]; -1.35% in assay [4]; 3.6% in assay [5]; -12.3% in assay [6].
As for `CCC(C)CCC(N)C(=O)O` (stereo unspecified), the growth inhibition in assay [1] is 2.3%; in assay [2] it was 11.4%; in assay [3] it was -3.95%; in assay [4] it was -0.1%; in assay [5] it was 2%; in assay [6] it was 1.75%.
Regarding `CSc1nc2c(c(=O)n1C)N=C(c1ccccc1)[C@H](C(CC(=O)c1ccccc1)c1ccccc1)C(c1ccccc1)N2` (stereo partly specified), the growth inhibition in assay [1] was 46.6%; in assay [2], 43.9%; in assay [3], 41.1%; in assay [4], 24.2%; in assay [5], 14.6%; in assay [6], 11.8%.
For `CCOC(=O)c1c(C)[nH]c(=S)c(C#N)c1-c1ccco1`, the growth inhibition in assay [1] was 17.7%; in assay [2], 6.15%; in assay [3] it was 10.8%; in assay [4] it was 4.4%; in assay [5], -3.35%; in assay [6] it was 28%.
`CCOC(=O)Cc1[nH]c(C(=O)OCC)c(CC(=O)OCC)c1C(=O)OCC`: the growth inhibition in assay [1] is 6.3%; in assay [2], 8.45%; in assay [3] it was 8.3%; in assay [4] it was -4.2%; in assay [5] it was 0.1%; in assay [6], 15.7%.
Turning to `COC(=O)/C(=C/c1ccccc1)N(C(C)=O)C(C)=O`, the growth inhibition is 0.05% in assay [1]; -1.6% in assay [2]; 10.3% in assay [3]; -1.5% in assay [4]; 13.4% in assay [5]; 8.5% in assay [6].
Take `Cc1cc(S(=O)(=O)Nc2n[nH]c(Nc3ccc4ccccc4c3)n2)c(S)cc1Cl`: the growth inhibition in assay [1] was 34.2%; in assay [2] it was 5.85%; in assay [3], 29.2%; in assay [4], 36.5%; in assay [5], 35.9%; in assay [6] it was 39.9%.
Take `c1ccc2c(c1)nn1c3ccc4nonc4c3[n-][n+]21`: the growth inhibition is 1.2% in assay [1]; -0.5% in assay [2]; 25.9% in assay [3]; 13.2% in assay [4]; 31.4% in assay [5]; -11.4% in assay [6].
As for `COC(=O)c1nnn(-c2ccc(C)c(C)c2)c1C(=O)c1ccccc1`, the growth inhibition is -2.7% in assay [1]; -2.5% in assay [2]; -15.2% in assay [3]; 16.5% in assay [4]; -8.25% in assay [5]; 29.1% in assay [6].
Regarding `Cc1ccccc1-n1c(=O)sc2c(=O)n(-c3ccccc3)c(=S)[nH]c21`, the growth inhibition in assay [1] was -11.2%; in assay [2], -23.4%; in assay [3], 6.9%; in assay [4], 6.2%; in assay [5] it was 0.6%; in assay [6], -18.9%.
For `O/N=C1/C2C=CC(C2)C1Cl` (stereo unspecified), the growth inhibition in assay [1] was 1.35%; in assay [2], -5.75%; in assay [3] it was 11.7%; in assay [4], 13.7%; in assay [5] it was -10.1%; in assay [6] it was -16.9%.
Take `O=S(c1ccccc1)[C@H]1CC2C3CC4C2C4C31` (stereo partly specified): the growth inhibition in assay [1] is 2.3%; in assay [2] it was 4.7%; in assay [3] it was -1.7%; in assay [4], 4.45%; in assay [5], 19.9%; in assay [6] it was 17.9%.
Regarding `Cc1c(F)c(Br)c([N+](=O)[O-])c(C)c1[N+](=O)[O-]`, the growth inhibition is -7.15% in assay [1]; 5.45% in assay [2]; -8.8% in assay [3]; -4.15% in assay [4]; -1.2% in assay [5]; -17.9% in assay [6].
Take `CC1=CCC(=O)O1`: the growth inhibition in assay [1] is 2.15%; in assay [2] it was 8.2%; in assay [3] it was -1.7%; in assay [4] it was 12.2%; in assay [5], -7.75%; in assay [6], 15.3%.
Take `N#CC1(C#N)C(CCl)C1(C#N)C#N`: the growth inhibition is 2.85% in assay [1]; -6.95% in assay [2]; -1.15% in assay [3]; -15.2% in assay [4]; -4% in assay [5]; -8.6% in assay [6].
